In the supplement of paper PMC6555819:

Key:
Test in all cases: PBM binding z-score (relative to random genomic background probes); higher = stronger binding; sequences stand for … in GC…GCGATTGACAGCGTAGAATGAAGG
[1] = test system: RARb homodimer (NR concentration 270 nM)
Summary of the method: (§1)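 Ligand-free nuclear receptor dimers were applied to custom Agilent 4×180K protein-binding microarrays whose double-stranded probes carried direct-repeat seeds, single-nucleotide variants, half-site ablations and random human genomic background sequences in 34-nt variable regions. Incubation lasted 1 h. Binding z-scores were computed against the random background probes from regression-normalized fluorescence.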

[2] = test system: RARg:RXRa (NR concentration 270 nM, RXRa partner concentration 90 nM)
Summary of the method: as §1

[3] = test system: RARg homodimer (NR concentration 270 nM)
Summary of the method: as §1

[4] = test system: RXRa DBDmut IVT, anti-RXR (DBD mutation: RXRa K156A/R161A, NR concentration 90 nM)
Summary of the method: as §1

[5] = test system: RXRa homodimer (NR concentration 180 nM)
Summary of the method: as §1

[6] = test system: THRa:RXRa (NR concentration 90 nM, RXRa partner concentration 90 nM)
Summary of the method: as §1

[7] = test system: THRa homodimer (NR concentration 90 nM)
Summary of the method: as §1

[8] = test system: VDR homodimer (NR concentration 270 nM)
Summary of the method: as §1

Sequence	PBM binding z-score [1]	PBM binding z-score [2]	PBM binding z-score [3]	PBM binding z-score [4]	PBM binding z-score [5]	PBM binding z-score [6]	PBM binding z-score [7]	PBM binding z-score [8]
CCAGAGAGGTGAAAGGTAACTCAGTCTGGTACGC	1.42	2.57	1.44	0.39	3.56	2.1	0.391	0.0875
ACAGACAGGTGAAGAAGGTAACTCAGGCTATCAT	0.685	0.696	0.885	-0.215	0.527	1.32	0.0297	-0.131
CGTCCAAGGTCAAGGTCAGTGAGAGAGACTCGAA	5.4	6.7	7.4	3.75	6.25	4.31	3.35	3.5
GCTAGCAGGCCATTTGGGTCACTCACTGACGGGC	1.96	0.722	1.04	0.199	0.604	1.73	0.972	0.0479
TCATATAGGTAATACAGATGAAAGTCGGCATCTA	-0.481	0.349	0.543	1.28	1.09	-0.0206	-0.254	0.0563
CTACCAAGGTGAACAAGGTCGTAGATTACTATTC	1.98	2	1.6	0.741	2.24	3.24	1.88	1.72
CAAATTAGGTCACCGGAAGGTCAAAGTCCGCATG	5.53	8.32	7.57	2.34	6.18	4.78	3.89	3.8
ACAGACAGGTGATGAAGGTATCTCAGGCTATCAT	0.276	0.119	0.27	-0.321	0.203	0.741	-0.068	-0.586
ATATGTAGGTTATCGGGTCAGTCAGTTTGCGCAT	2.84	2.76	2.42	1.01	2.44	2.68	2.08	2.46
CGTCAAAGTTTAAGGTAACGTAACAGAAAGCAGC	0.852	0.923	1.7	1.29	0.482	3.1	3.1	-0.0381
GTACCAAGGTGATTAGGTCGTTGATGAGTAGGCG	1.06	0.806	0.66	0.0245	0.805	1.49	1.03	0.631
GCTGCTAGGACAACTGATGGTCAGCTAAAGCTCG	0.137	-0.166	0.37	-0.0279	-0.722	0.434	-0.447	-1.49
CTCGAAAGGTCGGTTGAGGTGAGCATACGGATAA	2.57	3.04	2.99	0.598	2.33	5.04	1.56	0.64
TCATATAGGTAATACAGTTGAAAGTCGGCATCTA	0.353	0.792	0.493	1.96	1.26	0.327	0.576	0.467
TGAATGAGGTTATTAGATCAGGGAACGTTGCAAA	0.387	1.36	0.893	1.46	1.66	2	0.756	0.942
ATCGCTAGGTAACCAAGTTCAGTGAATGCCGAAC	0.915	0.229	0.277	0.0688	0.062	0.934	-0.378	1.7
CCTTACGGGTCACTCCAGGTTATACCATCGGAGT	2.89	4.32	4.44	1.3	4.29	4.98	0.681	1.45
CCTACTGTGCCAAAAAGGTCATTGATGCCGATAA	4.41	4.52	3.97	1.73	4.42	3.26	1.48	3.38
TCCTGTAGATCAATAGAGGTTAAGAAAGTGCGCT	1.25	0.701	0.381	1.41	1.19	2.29	-0.00152	0.39

Sequence	PBM binding z-score [1]	PBM binding z-score [2]	PBM binding z-score [3]	PBM binding z-score [4]	PBM binding z-score [5]	PBM binding z-score [6]	PBM binding z-score [7]	PBM binding z-score [8]
CGAGCTAGGTCAGAACAGGACAGTGAAGGATGAT	2.11	2.12	3.53	0.0691	1.07	3.47	-0.106	-0.325
ACTTACGGTTCAACGAGGTTATAGCACGCGTATA	1.54	2.25	1.14	3.49	3.22	3.06	0.878	5.32
CCTCGGAGGACAACAGGAGGTTAGAGCTGCCAGA	1.12	0.878	1.47	0.257	-0.0815	1.19	0.00678	0.0214
ACTTACGTGTCAACGAGGTTATAGCACGCGTATA	1.17	1.44	1.18	0.532	1.38	1.99	0.476	0.875
CCGACTGGGGCAAGGGTTACCATACTCAGTACGA	1.16	1.49	1.3	-0.851	1.71	0.704	-0.463	0.0843
TCGAGTAGGTTACCAATGGGACATTCAGCTTTCT	-0.0362	0.634	0.55	0.448	0.451	0.207	-0.766	-0.643
ACTATTAGTTCACTTAGGGCAACCGATACGACGC	1.93	2.02	2.25	2.72	1.04	3.1	0.596	2.32
CCTACTGGGCCACGAAAGGTCATTAATTCAGTGA	4.39	4.33	3.75	0.737	4.52	3.67	1.04	2.25
GCGACTTGGGCAAAGCAGGTTACCATAAGGTTGG	-0.0673	-0.0478	-0.407	-0.506	0.218	1.39	-0.348	-0.774
TCTTGTAGATCTGCAGGTTAAGAAAGCTGGCCAA	0.11	-0.162	-0.524	0.681	0.267	0.319	-0.531	-0.245
ATCGAAAGGTCGACGATGTGAGTATACACCGTTT	2.66	3.8	3.82	1.13	4.27	1.91	-0.483	0.438
AGTCAAAGTTCAGGACGAGGTAACGTATAGCACG	3.26	4.94	4.94	3.22	3.15	3.88	1.73	2.37
CGTCCAAGGTCAGAGAGGTCGGTGAATGCCGAGT	4.09	4.84	5.91	2.7	3.93	3.66	1.38	3.09
CGAACTAGGTCATCCAGGAGAGTGAATACATTGA	2.87	3.87	4.68	2.19	2.84	2.93	0.976	0.755
ATATCTAGGTAAAGATAGTTCAGTGAATGCAAAT	0.985	0.606	0.877	0.0845	0.518	0.642	-0.33	0.327
CACACTAGGTCAAGGTCAAAGTCGGTTTGTGCCA	4.95	6.21	6.6	3.28	5.76	4.44	4.03	4.95
CCTTACAGGTCACTGACAGGTTATAGCATTTGGA	3.83	5.94	5.46	2.62	4.91	3.28	0.808	1.41
ATCGTAAGGTCGAGGTGAGTATAGAGAAAGGGAA	2.13	3	3.23	1.49	2.55	3.43	2.18	0.892
TCTTGTAGATCAAGCAGGTTGAGAAAGCCTGAGT	-0.543	-0.355	-0.321	0.479	-0.0549	0.0431	-0.698	-0.0523

Sequence	PBM binding z-score [1]	PBM binding z-score [2]	PBM binding z-score [3]	PBM binding z-score [4]	PBM binding z-score [5]	PBM binding z-score [6]	PBM binding z-score [7]	PBM binding z-score [8]
CCGACTGGGCCAAAGGTTACCATACTCAGTACGA	2.31	2.84	1.45	0.18	3.2	1.56	0.0942	-0.0479
TCATATAGGTAAAAGGCGAAAGTCGGTGTGGTAA	-0.139	0.0161	-0.195	1.51	0.665	-0.0856	-0.0858	0.0813
AGAACGAAGGCACGCTGAGTTGATAGCAGAGTAG	-0.785	-0.198	0.0507	-0.345	0.0315	-0.717	-1.12	-0.212
AGTCACAGTTCACTAGGTAACGTAAGATTCAGCT	1.19	2.17	2.07	2.64	1.74	1.34	0.333	1.8
CCAGACAGGTGAGAAGGTAACTCAACCTCGATTA	0.715	0.716	0.698	0.0591	0.59	0.724	0.31	-0.0105
CCGACTGGGGCATAACGTTACCATAAGCCAGCCC	-0.131	-0.0174	0.122	-0.083	-0.0796	-0.497	-0.431	-0.0002
ACTAGCAGGCCAAGGGTAACTCAAGATTAGTCCG	0.76	0.469	0.734	-0.0114	0.59	0.54	-0.321	-0.349
ACTAGCAGGCCAAGTTTGGGACACTCAAACAAAG	0.289	0.191	0.555	-0.499	-0.592	1.45	0.404	-0.549
GGATATAGGTAATACAAGGTGAAAGTCCGATTGT	1.38	0.879	0.935	0.283	0.977	4.46	1.64	0.913
ACTTACGGGTCAACTAGGTTATAGCACGCGTATA	3.63	5.71	5.16	2.08	5.82	3.52	0.857	2.03
CCTAGTTGGTCAGTAGGTCACACACCGGATATGA	3.59	3.58	3.25	0.459	2.79	2.1	1.32	1.29
TCATATAGGTTATACAGGTGAAAGTCGGCATCTA	1.48	1.73	1.29	2.09	2.2	1.92	0.477	0.534
AGAATGAGGTTATACATAGATCAGGGAAGAAAGT	0.905	2.03	1.38	1.27	2.42	2.19	0.855	1.24
CCTACTCGGCCAAAGGTCATTGATTCCAATGCTC	4.75	6.07	5.2	1.7	6.26	3.41	1.46	2.63
ATCCCTAGGTAACCAAGTTCAGTGAATGCCGAAC	1.97	0.484	0.374	0.841	0.841	1.79	1.02	2.77
GGCACGAGGGCAAGTTGATAGCAGAGTTTGATGG	1.6	1.91	2.12	2.06	1.17	1.23	0.0135	1.58
CCAGACAGGCGAGAAGGTAACTCAGCCTCGATTA	-0.738	-0.546	-0.427	-0.382	-0.473	-0.499	-0.402	-0.366
AATCGGAGGACAAAGGTCAGAGCTACGCCAGTGA	4.37	5.79	4.98	0.662	4.98	3.55	0.579	1.36
GCCATTAGTTGAAAGGGCAACCGAATGATTCTCG	2.22	1.54	1.32	0.641	1.24	0.595	-0.31	-0.125
